Reference: PubChem BioAssay (NCATS)
Several values for one entry are separate records, joined by “and”; a condition that tells them apart may be missing. Equal values may be shown once. Inconclusive results are not listed. Activity calls are given as the source filed them. Unless noted, calls follow the shape of the dose curve; as a rule, active = well fitted curve in the direction sought with a large enough effect; inconclusive = small, poorly fitted or top-dose-only effect, or another doubt; inactive = no such curve, though single readings can be large; an effect the other way counts as inactive or inconclusive. Starred links: 1 amine or outer side, 2 acyl side, 3 side chain; linkers in the order of their positions; H or OH if unused. Positions of bridges follow the written chain, without caps; N, C: chain ends. Non-standard residues stand in square brackets, D forms with d. Residues, ends and D or L forms follow the SMILES beside them. Chains are numbered I, II in the order given. Actinocin(9to1) = Cc1c2oc3c(C)ccc(C(=O)[*:1])c3nc-2c(C(=O)[*:2])c(N)c1=O; NMeV = CN[CH](C(=O)O)C(C)C; Sar = CNCC(=O)O

Experiments:
[1] = qHTS profiling of the MIPE4 collection as inhibitors of Plasmodium falciparum (3D7) proliferation (AID 743344; call rule not given here;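 also: scaled between DMSO vehicle wells and 0.29 µM artemisinin as full inhibition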); conditions: P. falciparum 3D7 in erythrocytes, SYBR Green DNA fluorescence, 72 h; at 28.5 µM unless noted
Procedure, shortened: (§1)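 Parasite DNA was quantified by SYBR Green I fluorescence (ex 485, em 535 nm) after overnight lysis in saponin/Triton buffer at room temperature. Cultures at 0.3% parasitemia and 2.5% hematocrit were first exposed to compound for 72 h at 37 C; signals were normalised to artemisinin (0.29 uM) and vehicle wells.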

[2] = qHTS profiling of the MIPE4 collection as inhibitors of Plasmodium falciparum (DD2) proliferation (AID 743345; call rule not given here); conditions: P. falciparum Dd2 in erythrocytes, SYBR Green DNA, 72 h; at 28.5 µM unless noted
Procedure, shortened: as §1

[3] = qHTS profiling of the MIPE4 collection as inhibitors of Plasmodium falciparum (DD2) proliferation (Rep 2) (AID 743346; call rule not given here); conditions: P. falciparum Dd2 in erythrocytes, SYBR Green DNA, 72 h; at 28.5 µM unless noted
Procedure, shortened: as §1

[4] = High-throughput drug toxicity screening in the BPDCN cell line Gen2.2 (AID 1224824; call rule not given here;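 also: cells exposed to compounds for 48 h before reading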); conditions: Gen2.2 BPDCN cells; at 45.8 µM (top of the series) unless noted
Procedure, shortened: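 CellTiter-Glo luminescence read after 48 h compound exposure at 37 C defines viability; percent activity set with DMSO as 100% and bortezomib (9.2 uM final) as 0%. 500 exponentially growing cells per well, RPMI plus 10% FBS.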

[5] = High-throughput drug toxicity screening in the BPDCN cell line Cal-1 (AID 1224825; call rule not given here); conditions: Cal-1 BPDCN cell viability, qHTS; at 45.8 µM (top of the series) unless noted
Procedure, shortened: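 CellTiter-Glo luminescence after 48 h compound exposure; percent activity scaled with DMSO as 100% and bortezomib (9.2 uM final) as 0%. Cal-1 cells seeded at 500/well in RPMI, 10% FBS, no phenol red.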

[6] = qHTS assay for measurement of the activity of small molecule inhibitors on Zika virus induced Caspase-3 activity in human iPSC derived neural progenitor cells (hNPCs) (AID 1224857); also: % of control where 0% means no effect; nearly all actives have a fitted effect of over 65% in size
Procedure, shortened: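 After overnight (16–20 h) culture at 350 cells/well, hNPCs get compound, then ZIKV 2 FFU/cell one hour later. Six hours on, Caspase-Glo 3/7 is added and luminescence measured.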

[7] = qHTS assay for measurement of the activity of small molecule inhibitors on Zika virus induced Caspase-3 activity in human astrocytoma cells (AID 1224859);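 also: plate controls were ZIKV-infected untreated cells for no effect and uninfected cells for full effect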
Procedure, shortened: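 Inhibition of Zika-induced caspase-3/7 activity: SNB-19 cells, 1 h compound pretreatment, ZIKV 2 FFU/cell for 6 h at 37 C, Caspase-Glo luminescence read-out.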

[8] = qHTS Screen of the MIPE 4.0 Collection Against Ewings Sarcoma (RDES) (AID 1259252); also: nearly all actives have a fitted effect of over 35% in size; also: potency is read from the fitted curve at half-maximal effect
Procedure, shortened: (§2)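 Log-phase cells in RPMI with 5% FBS attached for 4 h, then received compounds as a titration for 48 h at 37C, 5% CO2. Viability was read by CellTiter-Glo luminescence and normalized to DMSO and no-cell wells.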

[9] = qHTS Screen of the MIPE 4.0 Collection Against Ewings Sarcoma (TC71) (AID 1259253); also: nearly all actives have a fitted effect of over 40% in size; also: potency is read from the fitted curve at half-maximal effect
Procedure, shortened: as §2

[10] = qHTS Screen of the MIPE 4.0 Collection Against Ewings Sarcoma (EW8) (AID 1259255); also: nearly all actives have a fitted effect of over 35% in size; also: potency is read from the fitted curve at half-maximal effect;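 as to viability: 100% = DMSO-treated cells and 0% = medium-only wells without cells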
Procedure, shortened: as §2

[11] = qHTS Assay for Identifying Gametocytocidal Compounds (AID 743244);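 also: % is scaled to controls: 0 for no effect and ±100 for the full control effect; actives lower the fluorescent signal which means gametocytes are killed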; conditions: P. falciparum 3D7 stage III-V gametocytes, alamarBlue, 72 h; max response: stronger effect = lower value
Procedure, shortened: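 Using 20,000 stage III–V 3D7 gametocytes per well, compounds were incubated 72 h under 37 °C/5% CO2. Viability was then assessed by 24 h alamarBlue reduction, measured fluorometrically at 525/598 nm.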

[12] = qHTS profiling for inhibitors of Plasmodium falciparum (3D7) proliferation (AID 743322; call rule not given here;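 also: infected erythrocytes exposed to compound for 72 h before lysis; 100% = DMSO vehicle wells and 0% = 0.29 µM artemisinin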); conditions: P. falciparum 3D7 proliferation; at 28.7 µM (top of the series)
Procedure, shortened: as §1

[13] = qHTS profiling for inhibitors of Plasmodium falciparum (DD2) proliferation (AID 743323; call rule not given here); conditions: lower = more inhibition; at 28.7 µM (top of the series)
Procedure, shortened: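 Parasite proliferation measured via DNA-dye fluorescence, as uninfected erythrocytes lack DNA. Cultures at 0.3% parasitemia and 2.5% hematocrit incubated 72 h with compound; signal scaled between vehicle and 0.29 uM artemisinin wells.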

[14] = qHTS profiling for inhibitors of Plasmodium falciparum (HB3) proliferation (AID 743324); conditions: Plasmodium falciparum HB3 blood-stage proliferation; at 28.7 µM (top of the series);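 also: 100% = DMSO vehicle wells and 0% = artemisinin-treated control wells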
Procedure, shortened: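 SYBR Green fluorescence (485 ex/535 em) of lysed cultures, incubated overnight at room temperature in the dark, quantifies parasite DNA. Infected erythrocytes at 0.3% parasitemia and 2.5% hematocrit were exposed 72 h; values normalized to DMSO and 0.29 uM artemisinin controls.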

[15] = qHTS profiling of the MIPE4 collection as inhibitors of Plasmodium falciparum (HB3) proliferation (AID 743347; call rule not given here;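 also: plate controls were DMSO vehicle wells for no effect and artemisinin wells for full effect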); conditions: P. falciparum HB3 in erythrocytes, SYBR Green DNA, 72 h; at 28.5 µM unless noted
Procedure, shortened: as §1

[16] = biological target: T1, Hexokinase-4 (Homo sapiens) + Glucokinase regulatory protein (Homo sapiens) (UniProt P35557+Q14397); test: qHTS assay for inhibitors of recombinant human GCK-GKRP interaction: Diaphorase-coupled assay (AID 743205)
T1 sequence (P35557 whole entry, looked up): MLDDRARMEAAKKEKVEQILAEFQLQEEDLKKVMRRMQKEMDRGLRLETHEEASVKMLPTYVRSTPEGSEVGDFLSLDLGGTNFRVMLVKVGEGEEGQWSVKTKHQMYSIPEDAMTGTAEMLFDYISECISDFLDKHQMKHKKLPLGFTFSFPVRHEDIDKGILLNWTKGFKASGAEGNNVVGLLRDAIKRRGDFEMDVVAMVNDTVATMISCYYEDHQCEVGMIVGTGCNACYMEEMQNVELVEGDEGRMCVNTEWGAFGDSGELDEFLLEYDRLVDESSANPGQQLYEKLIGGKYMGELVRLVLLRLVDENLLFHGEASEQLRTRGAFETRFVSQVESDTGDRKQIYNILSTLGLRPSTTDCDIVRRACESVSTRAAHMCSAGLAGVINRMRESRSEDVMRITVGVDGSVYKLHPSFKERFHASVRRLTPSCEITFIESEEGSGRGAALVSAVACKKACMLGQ
T1 sequence (Q14397 whole entry, looked up): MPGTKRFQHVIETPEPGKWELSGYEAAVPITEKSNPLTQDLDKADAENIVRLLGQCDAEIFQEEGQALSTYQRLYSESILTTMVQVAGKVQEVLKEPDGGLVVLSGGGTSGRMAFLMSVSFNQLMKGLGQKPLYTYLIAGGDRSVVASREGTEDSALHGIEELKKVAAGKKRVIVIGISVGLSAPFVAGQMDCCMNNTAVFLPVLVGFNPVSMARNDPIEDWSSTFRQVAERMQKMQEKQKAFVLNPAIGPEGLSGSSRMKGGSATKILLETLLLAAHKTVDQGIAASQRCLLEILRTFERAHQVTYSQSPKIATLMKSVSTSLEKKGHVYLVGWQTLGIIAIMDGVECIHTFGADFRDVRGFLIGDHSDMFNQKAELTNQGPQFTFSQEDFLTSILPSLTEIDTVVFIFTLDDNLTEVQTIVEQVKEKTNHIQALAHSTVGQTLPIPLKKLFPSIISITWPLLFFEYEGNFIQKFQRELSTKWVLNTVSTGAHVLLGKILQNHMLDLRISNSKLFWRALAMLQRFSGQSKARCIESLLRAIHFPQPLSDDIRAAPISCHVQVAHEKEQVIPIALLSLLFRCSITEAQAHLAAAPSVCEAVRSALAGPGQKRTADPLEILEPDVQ
Procedure, shortened: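 A kinetic fluorescence read (Ex 525/Em 590 nm, every minute for 30 minutes) tracked resorufin from a G6PDH-diaphorase coupled GCK reaction. It contained 10 nM GST-GCK, 10 nM FLAG-GKRP, 5 mM glucose, 0.4 mM ATP in Hepes pH 7.6. Normalized to with/without-enzyme DMSO controls.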

[17] = biological target: T1, Hexokinase-4 (Homo sapiens) + Glucokinase regulatory protein (Homo sapiens); test: qHTS assay for inhibitors of recombinant human GCK-GKRP interaction: ADP-Glo assay (AID 743206);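 also: plate controls were DMSO plus enzyme for no effect and no enzyme for full effect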
Procedure, shortened: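 Pin-transferred compounds meet a 15 nM GST-GCK/15 nM FLAG-GKRP/2 uM S6P mix (dispense concentrations). ATP is then added to 0.4 mM final with 5 mM glucose, and the reaction runs 60 min at room temperature. ADP is quantified luminescently.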

[18] = biological target: T1, Hexokinase-4 (Homo sapiens) + Glucokinase regulatory protein (Homo sapiens); test: qHTS assay for inhibitors of recombinant human GCK-GKRP interaction: HTRF assay (AID 743207);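 also: 0% = DMSO with GCK present and -100% = DMSO wells lacking GCK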
Procedure, shortened: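 After 60 min equilibration at room temperature with anti-FLAG XL665 and anti-GST antibodies, FRET ratio (665/615 nm, excitation 320 nm) was read. Proteins: GST-GCK and FLAG-GKRP, each 5 nM, plus 2 uM S6P, pH 7.1 buffer; GCK-free wells define minimum signal.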

SMILES	parasite growth, % of DMSO control [1]	parasite growth remaining, % of DMSO control (lower = more inhibition) [2]	parasite growth, % of control (lower = inhibition) [3]	cell viability, % of control (lower = more cytotoxic) [4]	viability (% of control) [5]	Potency [6]	Potency [7]	Potency [8]	Potency [9]	Potency [10]	max response [11]	remaining parasite growth % (stronger effect = lower value) [12]	activity, percent of control [13]	remaining proliferation (% of control), lower = more inhibition [14]	growth, % of control [15]	outcome [16]	outcome [17]	outcome [18]
CC(Cc1ccc(O)c(O)c1)(NN)C(=O)O (stereo unspecified)	54.5%	15.4%	75.5%	108%	91.3%	inactive	inactive	inactive	inactive	inactive								
O=[N+]([O-])c1cn2c(n1)OC[C@@H](OCc1ccc(OC(F)(F)F)cc1)C2	94.2% and 79.4%	99.7% and 101%	155% and 70.1%	110%	105%	inactive	inactive	3.32 µM (active)	3.72 µM (active)	9.35 µM (active)								
CCCCCCCN(CC)CCCC(O)c1ccc(NS(C)(=O)=O)cc1 (stereo unspecified)	58.8%	83.7%	72%	213%	81.4%	inactive	inactive	inactive	inactive	inactive	-2.04% (inactive)							
O=C(O)CCCCC(CCSCc1ccccc1)SCc1ccccc1 (stereo unspecified)	76.2%	96.3%		54.3%	23.9%	inactive	inactive	inactive	inactive	inactive		84%	84%	70.4%	63.9%			
Cc1c2oc3c(C)ccc(C(=O)NC4C(=O)NC(C(C)C)C(=O)N5CCCC5C(=O)N(C)CC(=O)N(C)C(C(C)C)C(=O)OC4C)c3nc-2c(C(=O)NC2C(=O)NC(C(C)C)C(=O)N3CCCC3C(=O)N(C)CC(=O)N(C)C(C(C)C)C(=O)OC2C)c(N)c1=O (stereo unspecified) (I: TVP[Sar][NMeV] / II: TVP[Sar][NMeV]; ester I:1-I:C, II:1-II:C; linker I:N-II:N via Actinocin(9to1); configuration not given here)	3.86%	3.9%		2.59%	1.96%	inactive	inactive	inactive	inactive	inactive		-4%	-2.06%	-1.93%				
NC(=O)c1ncn([C@@H]2O[C@H](CO)[C@@H](O)[C@@H]2O)c1N	96.5%	91.5%	95.2%	191%	112%	inactive	inactive	inactive	inactive	inactive		94.2%	92.4%	92.9%	68.2%			
N#Cc1ccc(COC[C@H]2O[C@@H](n3c(NCc4ccc(Cl)c(Cl)c4)nc4c(N)ncnc43)[C@@H](O)[C@@H]2O)cc1	20.4%	48.6%	23.2%	10.7%	3.42%	inactive	inactive	9.35 µM (active)	9.35 µM (active)	9.35 µM (active)	-16.6% (inactive)	37.7%	23.4%	21.1%	23.2%			
CS(=O)(=O)N1CCc2c(-c3cnc(N)nc3)nc(N3CCOCC3)nc21	5.02%	9.76%	6.07%	10.4%	33.9%	inactive	inactive	0.105 µM (active)	0.59 µM (active)	1.32 µM (active)								
CCN(CC)CCNC(=O)c1c(C)[nH]c(C=C2C(=O)Nc3ccc(F)cc32)c1C	4.82% [at 57.5 µM]	7.72% [at 57.5 µM]	16% [at 57.5 µM]	7.6% [at 92.2 µM]	4.58% [at 92.2 µM]	inactive	inactive	9.59 µM (active)	13.6 µM (active)	4.29 µM (active)					5.65% [at 57.5 µM]			
CCCCCCCCCCCCCCCC(=O)OC[C@@H](NC(=O)C(Cl)Cl)[C@H](O)c1ccc([N+](=O)[O-])cc1	101%	95.4%	135%	132%	117%	inactive	inactive	inactive	inactive	inactive	5.04% (inactive)				112%			
CCOC(=O)[C@@H](N)Cc1ccc(-c2cc(O[C@H](c3ccc(Cl)cc3-n3ccc(C)n3)C(F)(F)F)nc(N)n2)cc1	5.93%	28.1%	43.9%	10.1%	16.2%	inactive	inactive	26.4 µM (active)	23.5 µM (active)	26.4 µM (active)								
COc1cc2c(cc1OC)[C@@H]1C(=O)c3ccc4c(c3O[C@@H]1CO2)C=CC(C)(C)O4	45.9%	91.2%	39.7%	7.01%	3.79%	inactive	inactive	23.5 µM (active)	23.5 µM (active)	33.2 µM (active)	-5.53% (inactive)	39.1%	44.5%	17.6%	47.7%			
COC(=O)[C@H](CCCN=C(N)N)NS(=O)(=O)c1ccc(C)cc1				94.4%	104%	inactive	inactive	inactive	inactive	inactive								
CCCCCCCCCCCC(CC1OC(=O)C1CCCCCC)OC(=O)C(CC(C)C)NC=O (stereo unspecified)	7.26%	13.8%	17%	82.8%	89.4%	inactive	inactive	inactive	inactive	inactive								
C[C@H]1[C@@H](OC(=O)CCC(=O)O)O[C@@H]2O[C@@]3(C)CC[C@@H]4[C@H](C)CC[C@@H]1[C@@]24OO3	21.4%	7.38%	10.6%	9.55%	5.3%	inactive	inactive	1.87 µM (active)	1.32 µM (active)	1.66 µM (active)								
O=c1[nH]c(=O)n([C@H]2C[C@@H](O)[C@@H](CO)O2)cc1C=CBr				164%	115%	inactive	inactive	inactive	inactive	inactive	30.7% (inactive)					inactive	inactive	inactive
